In all, about 5,900 compounds went through this assay and about 120 (2%) were called active. Only a sample is shown. Values without a mark were called inactive. Cut-off read from the data, not from the text of the source: active = percent response mostly above about 71% (no sharp cut-off); inactive = mostly below about 38%.
Test system: MEKK2 (MAP3K2) mutant PB1 domain binding MEK5, human
Test: mutant MEKK2 PB1-MEK5 binding signal retest – biochemical, single concentration, multiplex bead flow cytometry, confirmation (AID 1893);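 note: higher means compound restores mutant binding toward wildtype level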
Conditions: Alexa488-MEK5 binding to MEKK2 mutant, at 10 µM, hits give high values

Structure (SMILES) | percent response
COc1cccc(/C(C)=N/Nc2ncc(Cl)cc2Cl)c1 | -3%
CC1CCN(C2=NC(=O)/C(=C/c3cn[nH]c3-c3ccccc3)S2)CC1 | -9%
Cc1ccc(C)c(CN2CCC(CNC(=O)Nc3ccc(C)c(F)c3)CC2)c1 | 20%
Cc1ccc(N(CCC(=O)O)S(=O)(=O)c2cccc(C(F)(F)F)c2)cc1 | 1%
Cc1cccc(OCC(O)CN2CCN(CCN3C(=O)c4cccc5cccc(c45)C3=O)CC2)c1C (stereo not drawn) | 3%
CCC(C)OC(=O)C(C)Oc1ccc(-c2ccccc2)cc1 (stereo not drawn) | 10%
COc1cc(-c2nc(-c3ccncc3)no2)cc(OC)c1OC | 6%
CCOC(=O)c1cc2occc2n1CC(=O)N1CCN(C(=O)c2ccco2)CC1 | -10%
CCOc1ccc(S(=O)(=O)N(CC(=O)O)c2ccccc2)cc1 | 1%
COc1cc(NC(=S)NCc2ccco2)c(OC)cc1Cl | 3%
N/C(=N\OS(=O)(=O)c1cccc([N+](=O)[O-])c1)c1ccncc1 | 3%
O=C(/C=C/Nc1ccccc1)c1cnc(-c2ccccc2)s1 | 7%
O=C(CN1CCN(C(=O)c2ccco2)CC1)Nc1ccc(Cl)c(C(F)(F)F)c1 | 7%
COc1ccccc1CC(=O)Nc1ccc([N+](=O)[O-])cc1OC | 0%
CCc1nnc(NC(=O)c2sc3nc(C)cc(COC)c3c2N)s1 | 7%
CCCCCCCCCCOC(=O)Cn1c(COc2cccc(OC)c2)[n+](C)c2ccccc21 | 115% (active)
O=C(COC(=O)CNC(=O)c1ccco1)Nc1ccc(F)cc1 | 1%
COc1ccc(C2CC(=O)Nc3cc(C)c(C)cc32)c(OC)c1OC (stereo not drawn) | 4%
FC(F)(F)c1cccc(N/N=C/c2ccccc2)c1 | 28%
Cc1ccc2c(c1)C1CN(C)CCC1N2S(=O)(=O)c1ccc(Oc2ccc([N+](=O)[O-])cc2)cc1 (stereo not drawn) | 61%
CN(C)CCCNC(=O)c1cc(C(=O)Cc2ccc(Cl)cc2)c[nH]1 | 3%
COc1ccc(C(=O)NCC(=O)N/N=C/c2ccc([N+](=O)[O-])o2)cc1OC | -10%
CCCCOC(=O)c1ccc(N2C(=O)CC(N3CCN(C/C=C/c4ccccc4)CC3)C2=O)cc1 (stereo not drawn) | 12%
CN1CCN(/N=C/c2ccc(C#N)cc2)CC1 | -4%
C[C@H]1CCC(=O)N([C@H](CSc2ccccc2)Cc2ccccc2)CC1 | 8%
O=C(O)CCCC(=O)Nc1ccc(Oc2cccc(C(F)(F)F)c2)nc1 | 4%
O=C(CC1SCCNC1=O)Nc1ccc(Cl)c(Cl)c1 (stereo not drawn) | 4%

Structure (SMILES) | percent response
Cc1ccccc1C(=O)NNC(=O)CN1C(=O)c2ccccc2C1=O | -10%
CC(C)(C)NC(=O)c1cccc(NC(=O)Cc2ccc(Br)cc2)c1 | 1%
COc1ccc(CNC(=O)C2CCN(S(C)(=O)=O)CC2)cc1 | 4%
COc1cccc(OCC(=O)NNC(=O)c2cnccn2)c1 | -1%
Cc1no[n+]([O-])c1COc1ccccc1/C=C1\NC(=S)NC1=O | -5%
CCc1ccc(-c2nn(-c3ccccc3)cc2CSC(=N)N)cc1 | 68%
O=C(NCCC1=CCCCC1)c1ccc(Cl)c([N+](=O)[O-])c1 | 5%
COc1cccc(/C=N\NC(=O)C2=NNC(=O)C2C)c1O (stereo not drawn) | 1%
O=C1NCC(=O)N(Cc2ccccc2)/C1=C/c1ccccc1 | -16%
Cn1c(SCc2nc3ccccc3s2)nnc1-c1ccc2c(c1)OCO2 | 0%
O=C(OCC1O[C@@H](OC(=O)c2cc(O)c(O)c(O)c2)[C@@H](OC(=O)c2cc(O)c(O)c(O)c2)[C@@H](OC(=O)c2cc(O)c(O)c(O)c2)[C@@H]1OC(=O)c1cc(O)c(O)c(O)c1)c1cc(O)c(O)c(O)c1 (stereo partly drawn) | -34%
Cc1noc(C)c1S(=O)(=O)N(C)Cc1ccccc1 | 5%
N=C1/C(=C/c2cccn2-c2cccc([N+](=O)[O-])c2)C(=O)N=C2SC=CN12 | -6%
CC(=O)N1CCN(S(=O)(=O)c2ccc(C)c([N+](=O)[O-])c2)C1C(C)C (stereo not drawn) | -1%
CCc1ccc2nc(Nc3ncc(C(C)=O)c(C)n3)nc(C)c2c1 | 0%
CCOC(=O)Cc1csc(NC(=O)CSc2nc(C)cc(=O)[nH]2)n1 | -5%
Cc1ccc(CNC(=O)Cn2c(=O)c3sccc3n(Cc3cccc([N+](=O)[O-])c3)c2=O)cc1 | 2%
CN(C)CCCN(C(=O)COc1ccccc1)c1nc2c(Cl)cccc2s1 | 18%
C=CCn1c(P(C)(=O)O)nc2ccccc21 | -4%
CCN(CC)CCC(c1ccc2c(c1)OCO2)c1c(OC)cc(OC)c2c(-c3ccccc3)cc(=O)oc12 (stereo not drawn) | 28%
COC(=O)c1c(NC(=O)COC(=O)[C@@H](NS(=O)(=O)c2ccccc2)C(C)C)sc2c1CCC2 | -1%
FC(F)(F)c1nc(-c2ccccc2)ncc1-c1nnnn1-c1ccccc1 | -6%
Cc1c(S(=O)(=O)NCc2ccccc2)c(=O)n(C)c(=O)n1C | 2%
O=C(CN1C(=O)c2cccnc2Oc2ccc(Cl)cc21)Nc1ccc(F)cc1 | 1%
CC(C)CC(=O)N1CCN(Cc2ccccc2Br)CC1 | 3%
O=C(NCCCN1CCN(c2ccc(F)cc2)CC1)Nc1ccc([N+](=O)[O-])cc1 | 26%

From PubChem BioAssay AID1893 (NMMLSC, 2009)
